# Test results taken from the supplement of paper PMC9950053.
# Where a name gives a salt, the structure may show the parent alone.
# System: Danio rerio larvae (5 dpf)
# Assay: startle (activity period 16 minus period 15, 20-s interval sound) minus DMSO control (percentage points); higher = stronger startle response than DMSO larvae
# Conditions: 10 µM; exposure time: 3 h pre-incubation + 3 h imaging
# Description: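 Wild-type 5 dpf zebrafish larvae (n=48 per drug, 96-well plates, 28.5 °C) were exposed to Tocris FDA-approved library compounds at 10 µM (0.1% DMSO) for 3 h before and 3 h during imaging. Images were taken every 6 s during visual (moving coloured lines) and acoustic stimuli, and larvae were tracked with the DeepLabCut-based Z-LaP Tracker. Each behavioural measure is the treated-group mean minus the DMSO vehicle control mean (n=844), in percentage points. This mapping covers compounds with 4-character plate codes.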
row,Structure (SMILES),startle
1,CCCCNc1cc(C(=O)O)cc(S(N)(=O)=O)c1Oc1ccccc1 [Bumetanide],3.28
2,CC(C)[C@H]1CC[C@H](C(=O)N[C@H](Cc2ccccc2)C(=O)O)CC1 [Nateglinide],3.17
3,CNC(=O)c1ccccc1Sc1ccc2c(/C=C/c3ccccn3)n[nH]c2c1 [Axitinib],-7.2
4,CCc1ccc(CCOc2ccc(CC3SC(=O)NC3=O)cc2)nc1 (stereo not given) [Pioglitazone hydrochloride],-4.69
5,COc1cc2ncnc(Nc3ccc(F)c(Cl)c3)c2cc1OCCCN1CCOCC1 [Iressa],-1.42
6,Clc1ccc(COC(Cn2ccnc2)c2ccc(Cl)cc2Cl)c(Cl)c1 (stereo not given) [Miconazole nitrate],5.64
7,O=c1[nH]c(=O)n([C@H]2C[C@H](O)[C@@H](CO)O2)cc1C(F)(F)F [Trifluorothymidine],1.59
8,CN(CCOc1ccc(NS(C)(=O)=O)cc1)CCc1ccc(NS(C)(=O)=O)cc1 [Dofetilide],0.253
9,CCc1c2c(nc3ccc(OC(=O)N4CCC(N5CCCCC5)CC4)cc13)-c1cc3c(c(=O)n1C2)COC(=O)[C@]3(O)CC,0.964
10,COCCCOc1cc(C[C@@H](C[C@H](N)[C@@H](O)C[C@H](C(=O)NCC(C)(C)C(N)=O)C(C)C)C(C)C)ccc1OC [Aliskiren hemifumarate],0.496
11,Cc1ccc(NC(=O)c2ccc(CN3CCN(C)CC3)cc2)cc1Nc1nccc(-c2cccnc2)n1 [Imatinib mesylate],5.71
12,C#C[C@]1(O)CC[C@H]2[C@@H]3CCC4=CC(=O)CC[C@@H]4[C@H]3CC[C@@]21CC [Levonorgestrel],-4.23
13,CCCc1nc(C(C)(C)O)c(C(=O)O)n1Cc1ccc(-c2ccccc2-c2nnn[nH]2)cc1 [Olmesartan],8.5
14,Cn1nnc2c(C(N)=O)ncn2c1=O [Temozolomide],2.78
15,CC(C)(C#N)c1cc(Cn2cncn2)cc(C(C)(C)C#N)c1 [Anastrozole],-0.0231
16,CC1(C)O[C@@H]2[C@@H](CO[C@@]3(COS(N)(=O)=O)OC(C)(C)O[C@@H]23)O1 [Topiramate],-0.863
17,Cc1cccc(CN2CCN(C(c3ccccc3)c3ccc(Cl)cc3)CC2)c1 (stereo not given) [Meclizine dihydrochloride],-7.54
18,Cc1ccc(-c2cc(C(F)(F)F)nn2-c2ccc(S(N)(=O)=O)cc2)cc1 [Celecoxib],-8.09
19,CCOC(=O)[C@H](CCc1ccccc1)N[C@@H](C)C(=O)N1[C@H](C(=O)O)C[C@@H]2CCC[C@@H]21 [Ramipril],-0.503
20,C[C@H](Cc1cc2c(c(C(N)=O)c1)N(CCCO)CC2)NCCOc1ccccc1OCC(F)(F)F [Silodosin],2.61

row,Structure (SMILES),startle
1,COc1c(C)c2c(c(O)c1C/C=C(\C)CCC(=O)OCCN1CCOCC1)C(=O)OC2 [Mycophenolate mofetil],3.22
2,NC(=O)N1c2ccccc2C=Cc2ccccc21 [Carbamazepine],3.47
3,CC(C)n1c(/C=C/C(O)CC(O)CC(=O)O)c(-c2ccc(F)cc2)c2ccccc21 (stereo not given) [Fluvastatin sodium],3.68
4,COC(c1ccccc1)(c1ccccc1)[C@H](Oc1nc(C)cc(C)n1)C(=O)O [Ambrisentan],6.56
5,CCN(Cc1ccncc1)C(=O)C(CO)c1ccccc1 (stereo not given) [Tropicamide],-6.79
6,CCOc1ccccc1OCCN[C@H](C)Cc1ccc(OC)c(S(N)(=O)=O)c1 [Tamsulosin hydrochloride],1.92
7,O=C(Nc1c(Cl)cncc1Cl)c1ccc(OC(F)F)c(OCC2CC2)c1 [Roflumilast],3.93
8,CC(C)(C)NC(=O)[C@@H]1C[C@@H]2CCCC[C@@H]2CN1C[C@@H](O)[C@H](Cc1ccccc1)NC(=O)[C@H](CC(N)=O)NC(=O)c1ccc2ccccc2n1 [Saquinavir mesylate],0.811
9,CCOC(=O)N1CCC(=C2c3ccc(Cl)cc3CCc3cccnc32)CC1 [Loratidine],8.94
10,COc1ccc([C@@H]2Sc3ccccc3N(CCN(C)C)C(=O)[C@@H]2OC(C)=O)cc1 [Diltiazem hydrochloride],1.21
11,CN1CCN2c3ncccc3Cc3ccccc3C2C1 (stereo not given) [Mirtazapine],-6.05
12,COC(=O)C1=C(C)NC(C)=C(C(=O)OC(C)C)C1c1cccc2nonc12 (stereo not given) [Isradipine],-8.8
13,O=C(O[C@@H]1C[C@@H]2C[C@H]3C[C@H](C1)N2CC3=O)c1c[nH]c2ccccc12 [Dolasetron mesylate],0.504
14,N[C@@H]1[C@H]2CN(c3nc4c(cc3F)c(=O)c(C(=O)O)cn4-c3ccc(F)cc3F)C[C@@H]12 [Trovafloxacin mesylate],-8.4
15,CCOC(=O)c1ncn2c1CN(C)C(=O)c1cc(F)ccc1-2 [Flumazenil],-0.637
16,Nc1ncn([C@H]2C[C@H](O)[C@@H](CO)O2)c(=O)n1 [Decitabine],-1.27
17,Cc1ccsc1C(=CCCN1CCC[C@@H](C(=O)O)C1)c1sccc1C [Tiagabine hydrochloride],7.31
18,CC(=O)NC[C@H]1CN(c2ccc(N3CCOCC3)c(F)c2)C(=O)O1 [Linezolid],2.73
19,OC(CNCC(O)C1CCc2cc(F)ccc2O1)C1CCc2cc(F)ccc2O1 (stereo not given) [Nebivolol hydrochloride],-4.81
20,Cc1nc(Nc2ncc(C(=O)Nc3c(C)cccc3Cl)s2)cc(N2CCN(CCO)CC2)n1 [Dasatinib],-0.00442
